Experimental data: PubChem BioAssay AID651906 (Vanderbilt Specialized Chemistry Center, 2012)
Activity calls are given as the source filed them. No rule for the calls is given here.

Biological target: Protein deacetylase HDAC6 (Homo sapiens) (UniProt Q9UBN7)
Assay: HDAC6 deacetylase inhibition, profiling panel, selectivity assay for E-cadherin restoration project, biochemical, human (AID 651906)

Protein deacetylase HDAC6 (Homo sapiens), sequence (Q9UBN7 whole entry, looked up): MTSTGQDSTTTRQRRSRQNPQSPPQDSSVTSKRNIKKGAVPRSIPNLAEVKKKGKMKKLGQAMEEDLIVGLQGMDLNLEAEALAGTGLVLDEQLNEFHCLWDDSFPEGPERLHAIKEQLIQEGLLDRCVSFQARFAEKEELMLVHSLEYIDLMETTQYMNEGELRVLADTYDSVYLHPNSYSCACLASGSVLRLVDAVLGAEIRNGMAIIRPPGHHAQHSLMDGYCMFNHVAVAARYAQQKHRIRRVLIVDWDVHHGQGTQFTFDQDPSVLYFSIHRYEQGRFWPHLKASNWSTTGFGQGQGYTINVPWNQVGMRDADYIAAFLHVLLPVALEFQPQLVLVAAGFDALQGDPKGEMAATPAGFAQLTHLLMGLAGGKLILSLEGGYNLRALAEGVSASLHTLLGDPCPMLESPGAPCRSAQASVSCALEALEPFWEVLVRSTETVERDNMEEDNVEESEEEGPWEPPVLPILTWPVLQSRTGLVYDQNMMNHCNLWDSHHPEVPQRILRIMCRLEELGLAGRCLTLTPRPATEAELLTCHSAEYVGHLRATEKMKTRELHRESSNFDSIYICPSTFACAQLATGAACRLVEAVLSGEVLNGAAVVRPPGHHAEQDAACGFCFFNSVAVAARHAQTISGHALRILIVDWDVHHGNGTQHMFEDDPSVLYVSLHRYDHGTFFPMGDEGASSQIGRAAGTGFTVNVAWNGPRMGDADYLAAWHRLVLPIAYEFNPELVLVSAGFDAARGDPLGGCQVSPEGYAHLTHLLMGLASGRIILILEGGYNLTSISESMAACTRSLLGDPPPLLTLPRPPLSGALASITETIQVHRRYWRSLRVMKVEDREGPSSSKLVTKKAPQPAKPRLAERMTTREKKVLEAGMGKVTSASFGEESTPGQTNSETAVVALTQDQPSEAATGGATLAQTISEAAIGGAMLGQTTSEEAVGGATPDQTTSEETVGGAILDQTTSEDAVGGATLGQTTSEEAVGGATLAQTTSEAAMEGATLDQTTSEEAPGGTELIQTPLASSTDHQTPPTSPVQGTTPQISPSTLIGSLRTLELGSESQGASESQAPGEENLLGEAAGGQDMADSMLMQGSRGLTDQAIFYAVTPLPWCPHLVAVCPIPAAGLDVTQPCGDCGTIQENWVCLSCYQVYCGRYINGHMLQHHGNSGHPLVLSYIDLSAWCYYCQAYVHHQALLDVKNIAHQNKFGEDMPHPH

## O=C(NCCCNC(=O)c1ccc[nH]c1=O)c1cc(-c2ccccc2)on1
  outcome: inactive
